# Assay results reported in publication PMC5540273 (PLoS ONE, 2017).
# Tested on: TEC
# Settings: concentration: 1 μM, replicates: in singlicate; n = 1
# 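Also: KINOMEscan kinase panel screen.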
row,SMILES,%Inh
1,Cl.c1ccc(-c2n[nH]cc2-c2ccnc(-c3ccc(CN4CCOCC4)cc3)c2)nc1 [GW776245],17%
2,Cc1nnc(-c2ccc3occ(-c4ccc(S(C)=O)cc4)c3c2)[nH]1 (stereo not shown),13%
3,Cn1ccc2ncnc(Oc3ccc(Nc4nc5ccccc5[nH]4)cc3)c21,0%
4,COc1cc2ncn(-c3cc(OCC4CCCO4)c(C(N)=O)s3)c2cc1OC (stereo not shown) [GSK204607],0%
5,Cc1cccc(-c2nc(-c3ccc(S(C)(=O)=O)cc3)sc2-c2ccnc(NCCc3ccccc3)c2)c1,0%
6,COC(=O)c1c(-c2ccccc2)c2cc(C(=O)O)ccc2c(=O)n1Cc1ccccc1,0%
7,Cl.Oc1ccc(-c2nc(-c3ccccc3)[nH]c2-c2ccncc2)cc1 [SB-428218],0%
8,CC(=O)Nc1nc2cnc(Nc3cc(NC(=O)c4cccc(CCC#N)c4)ccc3C)nc2s1,10%
9,CSc1nn2c(=O)cc(N3CCOCC3)nc2n1Cc1cccc(C(F)(F)F)c1C [GSK2363608],7%
10,O=C(Nc1n[nH]c2nc(-c3nccs3)c(Br)cc12)C1CCCC1 [SB-742609],0%
11,CCn1c(-c2ccccn2)nc2cnccc21 [SB-736398],0%
12,NC(=O)c1nnc2ccccc2c1N,0%
13,COc1ccc(Nc2nccc(NCCNC(=O)Nc3ccccc3F)n2)cc1 [GSK1379901],12%
14,Cc1cc(N2Cc3ccccc3C2)nc(Nc2ccc(S(=O)(=O)N3CCOCC3)cc2)n1.Cl [GSK1669917],0%
15,CC1=C(C(=O)Nc2cc3cn[nH]c3cc2F)C(c2ccc(C(F)(F)F)cc2)CC(=O)N1 (stereo not shown) [GSK429286],18%
16,COC(=O)c1c(-c2ccccc2)c2cc(OC)ccc2c(=O)n1Cc1ccccc1,14%
17,O=C(O)COc1ncnc2cc(-c3ccc4[nH]ncc4c3)sc12,0%
18,Nc1nc(-c2nccs2)c(-c2ccnc3ccccc23)s1 [GW693542],16%

row,SMILES,%Inh
1,Cn1cncc1-c1ccc2ncnc(Nc3ccc(OCc4ccccc4)cc3)c2c1 [GW320571],6%
2,O=C(Nc1ccc2c(c1)OCO2)NC1CCN(c2ccnc(Nc3ccc(F)cc3)n2)C1 (stereo not shown) [GSK1379724],7%
3,Cc1ccccc1-n1cnc2c(N)ncnc21 [SKF-97510],9%
4,Cn1ccc2ncnc(Oc3ccc(NC(=O)Nc4ccccc4)cc3)c21,0%
5,O=C1NC(=O)C(N2CCc3ccccc32)=C1c1ccccc1Cl [SB-373598],0%
6,O=C(Nc1ccccc1)Nc1cccc(Oc2ccc3nccn3n2)c1,0%
7,Nc1ncnc2[nH]c(-c3ccccc3)nc12 [AH5015],28%
8,CS(=O)(=O)c1ccc(-c2c(-c3ncn[nH]3)sc(N3CCOCC3)c2C#N)cc1,9%
9,Cc1c(O)cccc1Nc1ccnc2ccc(C(F)(F)F)cc12.Cl [GW466413],0%
10,CS(=O)(=O)c1ccc(-c2nc3n(c2-c2ccncc2)CCC3)cc1 [SKF-105942],7%
11,Cc1cc(NCC(c2ccccc2)c2ccccc2)nc(NCc2ccc(C(F)(F)F)cc2)n1 [GW497681],0%
12,Cl.NC(=O)c1cccc(Nc2nccc(Nc3ccc(Oc4cccc(Cl)c4)c(Cl)c3)n2)c1 [GW659008],10%
13,CC(C)(C)c1ccc(C(=O)Nc2cn3cc(Cl)ccc3n2)cc1,0%
14,O=c1cc(N2CCOCC2)nc2n(Cc3cccc(Cl)c3Cl)ccn12 [GSK2286295],0%
15,CCCc1ccc(S(=O)(=O)NC2CCN(c3ccnc(Nc4ccc(F)cc4)n3)C2)cc1 (stereo not shown) [GSK1379715],0%
16,O=S(=O)(c1ccc(-c2ccnc3[nH]ccc23)cc1)N1CCCC1 [GSK846226],4%
17,COc1ccc(C2=C(Nc3cccc(C(=O)O)c3)C(=O)NC2=O)cc1 [SB-390765],10%

# Tested on: TESK1
# Settings: concentration: 1 μM, replicates: in singlicate; n = 1
row,SMILES,%Inh
1,Cl.c1ccc(-c2n[nH]cc2-c2ccnc(-c3ccc(CN4CCOCC4)cc3)c2)nc1 [GW776245],6%
2,Cc1nnc(-c2ccc3occ(-c4ccc(S(C)=O)cc4)c3c2)[nH]1 (stereo not shown),2%
3,Cn1ccc2ncnc(Oc3ccc(Nc4nc5ccccc5[nH]4)cc3)c21,0%
4,COc1cc2ncn(-c3cc(OCC4CCCO4)c(C(N)=O)s3)c2cc1OC (stereo not shown) [GSK204607],0%
5,Cc1cccc(-c2nc(-c3ccc(S(C)(=O)=O)cc3)sc2-c2ccnc(NCCc3ccccc3)c2)c1,11%
6,COC(=O)c1c(-c2ccccc2)c2cc(C(=O)O)ccc2c(=O)n1Cc1ccccc1,0%
7,Cl.Oc1ccc(-c2nc(-c3ccccc3)[nH]c2-c2ccncc2)cc1 [SB-428218],36%
8,CC(=O)Nc1nc2cnc(Nc3cc(NC(=O)c4cccc(CCC#N)c4)ccc3C)nc2s1,0%
9,CSc1nn2c(=O)cc(N3CCOCC3)nc2n1Cc1cccc(C(F)(F)F)c1C [GSK2363608],19%
10,O=C(Nc1n[nH]c2nc(-c3nccs3)c(Br)cc12)C1CCCC1 [SB-742609],43%
11,CCn1c(-c2ccccn2)nc2cnccc21 [SB-736398],0%
12,NC(=O)c1nnc2ccccc2c1N,6%
13,COc1ccc(Nc2nccc(NCCNC(=O)Nc3ccccc3F)n2)cc1 [GSK1379901],44%
14,Cc1cc(N2Cc3ccccc3C2)nc(Nc2ccc(S(=O)(=O)N3CCOCC3)cc2)n1.Cl [GSK1669917],12%
15,CC1=C(C(=O)Nc2cc3cn[nH]c3cc2F)C(c2ccc(C(F)(F)F)cc2)CC(=O)N1 (stereo not shown) [GSK429286],30%
16,COC(=O)c1c(-c2ccccc2)c2cc(OC)ccc2c(=O)n1Cc1ccccc1,20%
17,O=C(O)COc1ncnc2cc(-c3ccc4[nH]ncc4c3)sc12,13%
18,Nc1nc(-c2nccs2)c(-c2ccnc3ccccc23)s1 [GW693542],26%

row,SMILES,%Inh
1,Cn1cncc1-c1ccc2ncnc(Nc3ccc(OCc4ccccc4)cc3)c2c1 [GW320571],11%
2,O=C(Nc1ccc2c(c1)OCO2)NC1CCN(c2ccnc(Nc3ccc(F)cc3)n2)C1 (stereo not shown) [GSK1379724],32%
3,Cc1ccccc1-n1cnc2c(N)ncnc21 [SKF-97510],3%
4,Cn1ccc2ncnc(Oc3ccc(NC(=O)Nc4ccccc4)cc3)c21,1%
5,O=C1NC(=O)C(N2CCc3ccccc32)=C1c1ccccc1Cl [SB-373598],27%
6,O=C(Nc1ccccc1)Nc1cccc(Oc2ccc3nccn3n2)c1,0%
7,Nc1ncnc2[nH]c(-c3ccccc3)nc12 [AH5015],30%
8,CS(=O)(=O)c1ccc(-c2c(-c3ncn[nH]3)sc(N3CCOCC3)c2C#N)cc1,0%
9,Cc1c(O)cccc1Nc1ccnc2ccc(C(F)(F)F)cc12.Cl [GW466413],10%
10,CS(=O)(=O)c1ccc(-c2nc3n(c2-c2ccncc2)CCC3)cc1 [SKF-105942],1%
11,Cc1cc(NCC(c2ccccc2)c2ccccc2)nc(NCc2ccc(C(F)(F)F)cc2)n1 [GW497681],13%
12,Cl.NC(=O)c1cccc(Nc2nccc(Nc3ccc(Oc4cccc(Cl)c4)c(Cl)c3)n2)c1 [GW659008],40%
13,CC(C)(C)c1ccc(C(=O)Nc2cn3cc(Cl)ccc3n2)cc1,0%
14,O=c1cc(N2CCOCC2)nc2n(Cc3cccc(Cl)c3Cl)ccn12 [GSK2286295],1%
15,CCCc1ccc(S(=O)(=O)NC2CCN(c3ccnc(Nc4ccc(F)cc4)n3)C2)cc1 (stereo not shown) [GSK1379715],74%
16,O=S(=O)(c1ccc(-c2ccnc3[nH]ccc23)cc1)N1CCCC1 [GSK846226],9%
17,COc1ccc(C2=C(Nc3cccc(C(=O)O)c3)C(=O)NC2=O)cc1 [SB-390765],12%
